Calls of active or inactive are those of the source. Entries that show only a call come without a potency. Calls come from the whole dose curve; as a rule, active = well fitted activation curve with a large enough effect in the repeat runs; inconclusive = weak or mixed curves; inactive = flat fitted curve, though single readings scatter. Numbered stars: 1 amine (or outer) side, 2 acyl side, 3 side chain; on linkers, the order of the positions; unused ones are H or OH. Bridge positions count the residues as written; N and C are the ends. Square brackets hold non-standard residues; d marks the D form. Peptide text beside a SMILES is read from it. I, II: the chains in the order shown. Actinocin(9to1) = Cc1c2oc3c(C)ccc(C(=O)[*:1])c3nc-2c(C(=O)[*:2])c(N)c1=O; NMeV = CN[C@H](C(=O)O)C(C)C; Sar = CNCC(=O)O
target: KiSS-1 receptor (Homo sapiens) (UniProt Q969F8); assay: Human kisspeptin (KISS1R) small molecule agonists, calcium flux assay in KISS1R-HEK293 cells (AID 1920064); conditions: KISS1R-HEK293, calcium flux fluorescence, agonist; series mostly up to 76.8 µM
Outline: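 After overnight (18 h) culture at 37 C/5% CO2, human KISS1R-HEK293 cells received calcium dye for 1 h, then test compound; emission at 540 nm (excitation 480 nm) was tracked for 3 min.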

KiSS-1 receptor (Homo sapiens), sequence (Q969F8 whole entry, looked up): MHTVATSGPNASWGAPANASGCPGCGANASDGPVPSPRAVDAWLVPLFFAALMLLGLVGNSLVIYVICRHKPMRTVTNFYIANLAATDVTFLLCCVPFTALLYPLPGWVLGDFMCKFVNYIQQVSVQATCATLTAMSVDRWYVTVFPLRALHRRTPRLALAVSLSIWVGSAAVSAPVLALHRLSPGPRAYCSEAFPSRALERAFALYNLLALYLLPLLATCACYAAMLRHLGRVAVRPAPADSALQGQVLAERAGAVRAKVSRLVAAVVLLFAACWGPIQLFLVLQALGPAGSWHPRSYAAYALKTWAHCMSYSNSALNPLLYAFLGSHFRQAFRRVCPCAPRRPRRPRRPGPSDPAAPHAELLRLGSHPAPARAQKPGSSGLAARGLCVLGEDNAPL

Row | SMILES | activation | Potency
1 | Cc1cc(C)c(N=Nc2c(O)c(S(=O)(=O)O)cc3cc(S(=O)(=O)O)ccc23)cc1C | 0.221% [at 6.97 µM] (inactive) | –
2 | CC(=O)Nc1c(I)cc(I)c(C(=O)O)c1I | – | inactive
3 | C=COCCOCCOCCOC=C | – | inactive
4 | O=C1OC(=O)c2ccc3c4c(ccc1c24)C(=O)OC3=O | – | inactive
5 | CC(=O)[O][Al][O]C(C)=O | – | inactive
6 | COc1ccc2cc(C=O)ccc2c1 | – | inactive
7 | Cc1occc1S | – | inactive
8 | CCCN1CCCC[C@H]1C(=O)Nc1c(C)cccc1C | – | inactive
9 | Cc1ccc(NC(=O)N(C)C)cc1NC(=O)N(C)C | – | inactive
10 | CCN(CC)CCN | – | inactive
11 | O=[N+]([O-])c1ccccc1Nc1ccccc1 | – | inactive
12 | NC(=O)c1ncn([C@@H]2O[C@H](CO)[C@@H](O)[C@H]2O)c1O | – | inactive
13 | O=C(O)[C@@H]1[C@H]2C[C@H]3c4[nH]c5ccccc5c4CCN3C[C@@H]2CC[C@@H]1O | – | inactive
14 | CC1(C)C(C=C(Cl)Cl)C1C(=O)OCc1cccc(Oc2ccccc2)c1 (centres undefined) | – | inactive
15 | CC[C@]1(O)C[C@@H]2CN(CCc3c([nH]c4ccccc34)[C@@](C(=O)OC)(c3cc4c(cc3OC)N(C)[C@H]3[C@@](O)(C(=O)OC)[C@H](OC(C)=O)[C@]5(CC)C=CCN6CC[C@]43[C@@H]65)C2)C1 | – | inactive
16 | O=C(O)c1ccccc1OP(=O)(O)O | – | inactive
17 | CCCCN(CCO)CCO | – | inactive
18 | COC(OC)C(C)c1ccccc1 (centres undefined) | – | inactive
19 | Nc1cc(=O)[nH]c(N)n1 | – | inactive
20 | CCOC(OCC)OCC | – | inactive

Row | SMILES | activation | Potency
21 | C=CCOC(=O)CCCCCC | – | inactive
22 | O=C(O)[C@@H](O)[C@H](O)[C@H](O)[C@@H](O)C(=O)O | – | inactive
23 | CCCCCCCCCC(C)=O | – | inactive
24 | OC/C=C/CO | – | inactive
25 | CCCCCCCCCCCCC(=O)O | – | inactive
26 | Cc1ccc(S(=O)(=O)NC(=O)NC2CCCC2)cc1 | – | inactive
27 | CCCC(=O)c1ccccc1 | – | inactive
28 | NC(=O)c1cccc([N+](=O)[O-])c1 | – | inactive
29 | COc1c2ccoc2cc2oc(=O)ccc12 | – | inactive
30 | CC(C)c1cccc(C(C)C)c1N | – | inactive
31 | CCCCCCCCC1CCC(=O)O1 (centres undefined) | – | inactive
32 | Cc1cccc(Cl)c1 | – | inactive
33 | CO[Si](C)(C)OC | – | inactive
34 | COCc1ccc(COC)cc1 | – | inactive
35 | c1c[nH]cn1 | – | inactive
36 | OC1(c2ccc(Cl)cc2)CCNCC1 | – | inactive
37 | Cc1c2oc3c(C)ccc(C(=O)N[C@@H]4C(=O)N[C@H](C(C)C)C(=O)N5CCC[C@H]5C(=O)N(C)CC(=O)N(C)[C@@H](C(C)C)C(=O)O[C@@H]4C)c3nc-2c(C(=O)N[C@@H]2C(=O)N[C@H](C(C)C)C(=O)N3CCC[C@H]3C(=O)N(C)CC(=O)N(C)[C@@H](C(C)C)C(=O)O[C@@H]2C)c(N)c1=O (I: T[dV]P[Sar][NMeV] / II: T[dV]P[Sar][NMeV]; ester I:1-I:C, II:1-II:C; linker I:N-II:N via Actinocin(9to1)) | – | inactive
38 | C1CCCCC1 | – | inactive
39 | Cc1ccc(C(C)c2ccc(C)c(C)c2)cc1C | – | inactive
